Cruzain noTriton: cruzain (T. cruzi) inhibition without detergent; P25779; purified cruzain, Z-FR-AMC fluorescence, no detergent; Potency, µM, for inactives: max response, negative = inhibition, hits mostly inhibitors; 200,000 compounds, 2.3% hits; AID 1476;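 further: plate controls were enzyme without inhibitor for no effect and buffer without enzyme for full effect; nearly all actives have a fitted effect of over 40% in size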
Target sequence (P25779 123-467 limits assumed): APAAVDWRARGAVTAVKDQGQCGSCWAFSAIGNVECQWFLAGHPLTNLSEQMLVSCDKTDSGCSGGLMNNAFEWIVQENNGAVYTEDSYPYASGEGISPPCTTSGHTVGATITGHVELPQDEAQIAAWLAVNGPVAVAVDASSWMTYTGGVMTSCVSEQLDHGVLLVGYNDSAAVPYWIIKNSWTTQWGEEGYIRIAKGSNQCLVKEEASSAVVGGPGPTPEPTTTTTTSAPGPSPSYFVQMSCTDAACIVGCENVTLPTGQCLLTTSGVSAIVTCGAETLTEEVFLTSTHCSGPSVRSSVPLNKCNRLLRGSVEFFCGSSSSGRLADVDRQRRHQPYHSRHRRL
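Purified cruzain at 1.5 nM, pre-incubated 15 min with compound at room temperature in 100 mM sodium acetate pH 5.5, 5 mM DTT, 0.00005% Triton X-100. Reaction started with 2 uM Z-FR-AMC; AMC fluorescence increase over 60 s gives rate.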
Cruzain inh Det: inhibitors of Trypanosoma cruzi cruzain with detergent; purified cruzain, Z-FR-AMC fluorescence, 0.01% Triton; Potency, µM, for inactives: max response, negative = inhibition, usual class: inhibitors; P25779; AID 1478; 200,000 compounds, 0.43% hits;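 further: plate controls were neutral wells for no effect and buffer without enzyme for full effect; nearly all actives have a fitted effect of over 40% in size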
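Cruzain (1.5 nM) preincubated 15 min at RT with compound in 100 mM sodium acetate pH 5.5, 5 mM DTT, 0.01% Triton X-100. Reaction started with 2 uM Z-FR-AMC; AMC fluorescence (ex 360/em 450 nm) change over 60 s gave rate.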
The depositor's hits bear a star; u = inconclusive. A selection: hits, their analogues and other compounds. The true share with any hit is near 2.6%. The call rests on the fitted dose curve; in most records, active means well fitted curve in the direction sought with a large enough effect; inconclusive means small, poorly fitted or top-dose-only effect, or another doubt; inactive means no such curve, though single readings can be large; an effect the other way counts as inactive or inconclusive. Potency means the concentration at half of the fitted maximal effect.

SMILES | Cruzain noTriton | Cruzain inh Det
Cc1cc(C)n(-c2ccc(C(=O)OCn3nnc4ccccc4c3=O)cc2)n1 | 12% | 2%
COc1ccc2oc(=O)cc(CN3CCN(C(=O)c4ccccc4)CC3)c2c1 | -5% | -3%
O=C(Nc1ccc(Cn2cccn2)cc1)c1ccc(COc2cccc(Br)c2)cc1 | -13% | -4%
COc1ccc(-c2sc(NC(=O)c3ccc(C)cc3)nc2-c2ccc([N+](=O)[O-])cc2)cc1 | 4µM* | -5%
Cn1c(=O)c2c(nc(N/N=C/c3ccc(OC(=O)c4ccco4)cc3)n2Cc2ccc(F)cc2)n(C)c1=O | u | -15%
CCCS(=O)(=O)c1ncc(Cl)c(C(=O)Nc2c(C(=O)c3ccccc3)oc3ccccc23)n1 | -7% | -1%
Cc1ccc2c(Cl)c(C(=O)Nc3ccc4c(c3)OCO4)sc2c1 | 20µM* | -3%
CCCCC[C@H](O)/C=C/C=C\C/C=C\C=C\[C@@H](O)CCCC(=O)O | -5% | 5%
Cc1ccc2[nH]c(=O)c(CN(Cc3nnnn3Cc3ccccc3)C3CCCC3)cc2c1 | 3% | -13%
CCc1cc2c(N=Nc3c(O)[nH]c4ccccc34)ncnc2s1 | -14% | -1%
O=C(O)c1ccc(COc2ccc3c4c(c(=O)oc3c2)CCC4)o1 | 0% | -4%
CCc1cc(=O)oc2c(CN3CCCC3)c(O)c(Cl)cc12 | u | 28µM*
O=C(Nc1ccccc1)N1CCC2(CC1)CCN(C(=O)c1cnccn1)CC2 | -6% | -1%
CC1CC[C@@]23CCC4(C)[C@@]5(C)CCC6C(C)(C)C(=O)CC[C@@]6(C)C5C=C[C@@]4(OC2=O)C3C1C (stereo partly specified) | 4% | 8%
CCCCc1cc(=O)oc2c(CN3CCCC3)c(O)ccc12 | u | 25µM*
Cc1cc(C)c(Cn2c(CCNC(=O)c3ccco3)nc3ccccc32)c(C)c1 | 5% | u
Cc1cc2ccccc2n1CCNC(=O)C1CCCC1 | -6% | 4%
Cc1cc(/C=C2/NC(=O)N(Cc3ccccc3F)C2=O)c(C)n1C | 25µM* | -6%
O=C(Nc1nc(-c2cccc([N+](=O)[O-])c2)cs1)C(c1ccccc1)c1ccccc1 | 10µM* | -3%
CCOC(=O)C[N+](CC)(CC)CC#Cc1ccccc1 | 11% | 0%
O=C1/C(=C/c2ccc([N+](=O)[O-])cc2)C=C(c2ccccc2)N1c1ccccc1 | 13µM* | -2%
CNC(=S)N1N=C(c2ccc(C)cc2)CC1c1ccc(Cl)cc1 (stereo unspecified) | -30% | -8%
Cc1ccc(Cl)cc1Nc1nc(-c2sc(NC(=O)c3ccccc3)nc2C)cs1 | 6.3µM* | 4%
COc1ccc(-n2c(CNc3ccc(C)cc3)nnc2SCC(=O)Nc2nc(-c3ccccc3)cs2)cc1 | 6.3µM* | 2%
Cc1cc(/C=C(\C#N)c2nc3ccccc3[nH]2)c(C)n1C | u | -4%
SMILES | Cruzain noTriton | Cruzain inh Det
CN(C(=O)CSc1nc2ccc(NC(=O)COc3ccc(F)cc3)cc2s1)c1ccccc1 | 2% | -4%
COc1ccc(Br)c2c1-c1nc(NC(=O)c3cccc(C)c3)sc1C2 | 6.3µM* | -2%
N.N.N.N.N.N.N.N.N.N.N.N.N.N.O.O.[Cl-].[Cl-].[Cl-].[Cl-].[Cl-].[Cl-].[Ru].[Ru].[Ru] | -10% | -6%
Cc1oc(-c2ccccc2)nc1C(=O)Nc1nccs1 | -10% | -1%
CCOC(=O)c1ccc(N2CCN(c3cc(C)ccc3C)CC2)c(NC(=O)Nc2ccccc2)c1 | 7.9µM* | 0%
Cc1cc(-c2csc(NC(=O)c3ccccc3C(F)(F)F)n2)c(C)n1Cc1ccccc1 | 16µM* | 0%
CC(=O)c1ccc(NC(=O)c2cc3sccc3n2Cc2ccc(Cl)cc2)cc1 | u | -4%
O=C1N[C@H](Cc2ccccc2)C(=O)N1Cc1cccc2ccccc12 | -13% | 0%
COC(=O)NC(/C=C/c1ccccc1)C(C(C)=O)C(=O)OC (stereo unspecified) | -2% | 3%
COC(=O)/C=C1\S/C(=N/N=C/c2ccccc2)NC1=O | 1% | -2%
COc1ccc2c(c1)OC(=O)CC2c1ccc2c(c1)OCO2 (stereo unspecified) | -1% | -3%
COC(=O)[C@@]1(Cc2ccc(OC)cc2)[C@H]2c3cc(C(=O)N4CCCC4)n(CCc4c[nH]c5cc(F)ccc45)c3C[C@H]2CN1C(=O)c1ccccc1 | u | 2%
c1ccc(Nc2c(-c3c[nH]c4ccccc34)nc3ccccn23)cc1 | 3% | -11%
Cc1ccc(CNC(=O)C(=O)Nc2c3c(nn2-c2ccccc2)CSC3)cc1 | u | 0%
COc1ccc(N2C(=O)CS(=O)(=O)C23C(=O)N(Cc2ccc(F)cc2)c2ccc(C)cc23)cc1 (stereo unspecified) | 3.2µM* | -3%
COc1cc(NC(=O)c2cc(Cl)ccc2Cl)ccc1NC(=O)c1cc2ccccc2o1 | 16µM* | -5%
Cc1cccn2c(=O)c3cc(C#N)c(=O)n(-c4nnc(SCc5ccccc5F)s4)c3nc12 | -2% | 2%
Cc1ccc(N2C(=O)CSC23C(=O)N(CC(=O)Nc2ccc(C(C)C)cc2)c2ccccc23)cc1C (stereo unspecified) | u | -6%
CCCc1nnc(NC(=O)Cn2cnc3ccccc3c2=O)s1 | 2% | 1%
Oc1ccc(C2=NNC(=NCc3ccc4c(c3)OCO4)SC2)c(O)c1 | u | -13%
Cc1cc(C(=O)COC(=O)c2cc(Cl)ccc2N)c(C)n1Cc1ccco1 | 25µM* | -10%
COc1ccc(Nc2ncc(C(=O)N3CCN(Cc4ccccc4)CC3)c3ccccc23)cc1 | 0% | 0%
Cc1ccc(S(=O)(=O)c2nnn3c2nc(NCCc2ccccc2)c2sccc23)cc1 | 0% | 0%
Cc1ccc(Cn2ccc(NC(=O)c3cc4nc5c(c(C(F)(F)F)n4n3)CCc3ccccc3-5)n2)cc1 | 0% | 3%
CCN1CCc2c(sc(NC(=S)NC(=O)c3ccccc3)c2C#N)C1 | -11% | 0%
SMILES | Cruzain noTriton | Cruzain inh Det
Cc1ccc(Cl)cc1N1CCN(C(=O)c2cc(S(=O)(=O)N3CCCCC3)cn2C)CC1 | -10% | 0%
Cc1ccc2nc(NC(=O)c3ccc(-c4nc5ccccc5s4)s3)sc2c1 | 4µM* | -20%
Cc1cccc(N2CCN(c3ccc4cc(S(=O)(=O)N5CCC(C)CC5)ccc4n3)CC2)c1C | -4% | 4%
O=Nc1c(O)n(Cc2ccc(Cl)cc2)c2ccccc12 | -14% | -16%
CCOc1ccc(S(=O)(=O)N2CCN(c3cccc(C(F)(F)F)c3)CC2)cc1OCC | -10% | -5%
CNC(=S)N=Nc1c(O)[nH]c2ccc(C(C)C)cc12 | -1% | -8%
CC(C)(C)C(=O)[C@@H]1[C@@H]2C(=O)N(C3CCCCC3)C(=O)[C@@H]2[C@H]2c3ccccc3C=CN12 | u | 2%
CCOC(=O)c1cc(-c2ccccc2)n(-c2cccc(C(=O)Nc3ccc(F)c(F)c3)c2)c1C | 20µM* | 1%
O=CNc1ccc(S(=O)(=O)NCc2ccccc2)cc1 | 1% | 2%
CCCCC/C=C\C/C=C\C[C@H](O)/C=C/C=C\CCCC(=O)O | -12% | 1%
Cc1ccc(Nc2nc(Nc3ccc(C)cc3)nc(SC3=NCCS3)n2)cc1 | 25µM* | 2%
C[C@@]12C[C@H](O)C3[C@H](CCC4=CC(=O)CC[C@]43C)[C@H]1CC[C@@H]2c1csc(-c2ccccc2)n1 (stereo partly specified) | -7% | 2%
O=C(NCCc1ccc(Cl)cc1)c1ccc2c(c1)N(Cc1ccccc1)C(=O)CS2 | 32µM* | 0%
Cc1noc2ncc(C(=O)c3cc(F)ccc3O)cc12 | -5% | 1%
Cc1cc(C)c2c(c1)NC(c1cc3c(cc1Br)OCO3)C1CC=CC21 (stereo unspecified) | 20µM* | -2%

Assay outcomes as filed in PubChem.
